# Compound activity deposited in PubChem BioAssay by several laboratories.
# Beta apoptosis: blocks beta cell apoptosis | INS-1E cytokine-induced death, ATP luminescence, 48 h; percent of positive-control rescue, neutral wells zero | protection from apoptosis, % (test concentration not listed) | 300,000 compounds, 0.8% hits | AID 435005;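 active = Every replicate reaches about 75%, or at least half do and their mean reaches it too, limit read from the data; inconclusive = At least half of replicates reach the limit but their mean does not; inactive = Under half of replicates reach the limit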;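 also: 0% = cytokine-treated negative control wells and 100% = positive control rescue; higher means more ATP so stronger rescue from cytokine killing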
# Gli-Sufu block: antagonists of Gli-Sufu signaling | AID 588413 | inhibition, % at 5 µM | Sufu-KO-LIGHT fibroblasts, Gli luciferase reporter luminescence | 340,000 compounds, 0.74% hits;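 active = inhibition above about 55%, limit read from the data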;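 also: 0% = DMSO-treated cells and 100% = wells with medium but no cells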
# Shn3 3UTR inh: Schnurri-3 reporter inhibition in Clone20 osteoblasts; Clone20 osteoblast Shn3 3'UTR firefly luciferase, 24 h; inhibition, % at 12.5 µM; 360,000 compounds, 0.52% hits; AID 588674;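 active = mean inhibition of at least 75% with every replicate also reaching 75%; inconclusive = mean inhibition at least 75% but some replicate below; inactive = mean inhibition below 75%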;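 also: 0% = median of neutral control wells and 100% = pilot-screen positive control compound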
# PAX8 reporter: lowers PAX8-driven luciferase in RMG-I cells; inhibition, % at 12.6 µM; 360,000 compounds, 1.2% hits; RMG-I TPO-luciferase reporter, SteadyGlo, 24 h; AID 652154;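 active = mean replicate inhibition at least 60% with every replicate also reaching 60%; inconclusive = only one of the two criteria is met; inactive = mean below 60% and not all replicates reaching 60%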;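 also: luciferase light reporting Pax8 driven TPO promoter activity; plate controls were median of neutral control wells for no effect and mitoxantrone controls for full effect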
# CSC inhib: blocks cancer stem cells. cancer stem cell-like cells viability, luminescence. inhibition, % at 7.5 µM. 300,000 compounds, 1.1% hits; in the data active = inhibition above about 75%; inconclusive = no clear call, values can overlap the other calls; tested in HMLE shEcad cells
# Mdm2 MdmX PPI: inhibitors of human Mdm2/MdmX interaction. O15151+Q00987. SaOS-2 split-luciferase Mdm2/MdmX complementation, luminescence. inhibition, % at 8 µM. 330,000 compounds, 3% hits. AID 485346;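 active = inhibition of at least 50% at 8 µM in the primary screen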
# Target sequence (O15151 whole entry, looked up): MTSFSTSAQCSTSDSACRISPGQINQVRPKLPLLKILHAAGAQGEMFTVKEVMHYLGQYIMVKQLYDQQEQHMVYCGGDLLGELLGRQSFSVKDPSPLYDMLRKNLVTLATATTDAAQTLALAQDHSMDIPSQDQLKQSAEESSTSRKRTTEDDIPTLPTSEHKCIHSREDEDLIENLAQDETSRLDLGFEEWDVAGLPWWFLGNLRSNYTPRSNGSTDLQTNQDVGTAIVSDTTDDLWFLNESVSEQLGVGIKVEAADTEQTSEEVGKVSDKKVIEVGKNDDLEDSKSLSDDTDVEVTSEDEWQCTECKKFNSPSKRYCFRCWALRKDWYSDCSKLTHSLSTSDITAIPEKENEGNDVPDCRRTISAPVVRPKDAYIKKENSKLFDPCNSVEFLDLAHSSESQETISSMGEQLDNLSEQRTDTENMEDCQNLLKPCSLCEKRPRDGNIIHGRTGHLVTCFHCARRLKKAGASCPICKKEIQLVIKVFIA
# Target sequence (Q00987 whole entry, looked up): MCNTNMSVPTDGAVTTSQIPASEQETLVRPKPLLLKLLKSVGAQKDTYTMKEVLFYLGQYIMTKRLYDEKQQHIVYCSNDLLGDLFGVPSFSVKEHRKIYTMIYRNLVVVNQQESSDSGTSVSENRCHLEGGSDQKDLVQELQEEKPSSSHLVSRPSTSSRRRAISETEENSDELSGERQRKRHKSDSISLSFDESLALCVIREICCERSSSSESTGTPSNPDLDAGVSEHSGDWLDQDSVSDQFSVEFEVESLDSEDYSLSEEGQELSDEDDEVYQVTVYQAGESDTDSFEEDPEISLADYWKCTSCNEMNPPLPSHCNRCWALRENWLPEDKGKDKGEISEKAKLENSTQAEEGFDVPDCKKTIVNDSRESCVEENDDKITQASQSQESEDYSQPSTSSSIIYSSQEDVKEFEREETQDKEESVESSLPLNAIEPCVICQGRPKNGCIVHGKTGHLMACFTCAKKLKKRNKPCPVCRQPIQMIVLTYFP
# Mdm2-MdmX conf: confirmation of human Mdm2/MdmX interaction inhibitors; shares compounds with Mdm2 MdmX PPI; 10,000 compounds, 55% hits; AID 489028; Mdm2-MdmX binding, luminescent assay; inhibition, % at 8 µM; in the data active = inhibition above about 40%
# Full FLuc ctr: inhibits full-length luciferase, flagging false Mdm2/MdmX hits; shares compounds with Mdm2 MdmX PPI; SaOS-2 full-length luciferase counterscreen, luminescence; inhibition, % at 8 µM; 6,200 compounds, 77% hits; AID 504607;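 active = mean inhibition at 8 µM reaching about 37%, which flags the compound as non-specific, limit read from the data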;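 also: p53-null SaOS-2 cells with luciferase driven by a doxycycline-inducible promoter; compound on cells about two nights before reading with doxycycline added after day one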
# An asterisk follows results filed as active; ? = inconclusive; nt = no result given. In the library only some 4% were active in any assay of this set; here they are far more common.
SMILES,Beta apoptosis,Gli-Sufu block,Shn3 3UTR inh,PAX8 reporter,CSC inhib,Mdm2 MdmX PPI,Mdm2-MdmX conf,others
COc1cc(C(CCN2CCCC(C)C2)c2c(OC)cc(OC)c3c(-c4ccccc4)cc(=O)oc23)cc(OC)c1OC (stereo not given),14,37,12,nt,15,82*,25,
CNC[C@@H]1OCCCC[C@H](C)Oc2ccc(NC(=O)Nc3ccc(C(F)(F)F)cc3)cc2C(=O)N([C@H](C)CO)C[C@@H]1C,nt,nt,nt,34,nt,nt,nt,
CC(NCC(O)COCCC12CC3CC(CC(C3)C1)C2)c1ccccc1 (stereo not given),88*,14,-9,?,105*,100*,99*,Full FLuc ctr=37*
COc1cccc(/C=N/NC(=O)CCn2c3ccccc3c3ccccc32)c1,-2,nt,9,-9,-2,11,nt,
COc1cc(CNC2CCCC2)cc(Cl)c1OCc1ccc(F)cc1,18,-2,-10,nt,-5,48,nt,
Cc1cccc(C)c1NC(=O)c1ccc(-c2ccc(Cl)cc2Cl)o1,0,0,-4,nt,53,56*,46*,Full FLuc ctr=45*
Cc1nc(N2CCCCC2)sc1C(=O)c1ccc(Cl)c([N+](=O)[O-])c1,4,nt,nt,nt,58,69*,24,
O=C(CCN1CCCCC1)NCC[C@H]1CC[C@H](NC(=O)C2CCCC2)[C@@H](CO)O1,nt,nt,nt,-4,nt,nt,nt,
CCc1sc2nc(SCC(=O)Nc3cc(C)on3)n(-c3cccc(OC)c3)c(=O)c2c1C,46,-4,34,nt,14,92*,66*,Full FLuc ctr=77*
C=CCOC(=O)[C@H]1[C@@H]2C(=O)O[C@@H](c3ccccc3)[C@@H](c3ccccc3)N2[C@@H](c2ccc(OCCOC(=O)[C@H]3C[C@H]4C(=O)N[C@@H](Cc5ccccc5)C(=O)N4[C@H]3c3ccc(O)cc3)cc2)[C@]12C(=O)Nc1ccc(I)cc12,nt,nt,nt,1,nt,nt,nt,
COc1ccc(C2NC(=O)NC3=C2CCc2ccccc23)cc1 (stereo not given),10,21,nt,nt,20,55*,46*,Full FLuc ctr=83*
O=C(C[C@@H]1CC[C@@H](NS(=O)(=O)c2ccc(F)cc2)[C@@H](CO)O1)NCCN1CCCCC1,nt,nt,nt,-11,nt,nt,nt,
O=[N+]([O-])c1cccc(C=NN=C2c3ccccc3-c3ccccc32)c1,nt,20,18,11,nt,nt,nt,
O=C(NCc1cc(C(F)(F)F)ccc1Cl)c1cccc2c1C(=O)c1ccc(Cl)cc1S2(=O)=O,9,nt,nt,9,nt,54*,1,
COc1cc(/C=C/c2ccc3cccc(O)c3n2)cc(OC)c1OC,33,18,-10,-7,44,84*,76*,Full FLuc ctr=27
CC(C)NC(=O)Nc1ccc2c(c1)C(=O)N([C@H](C)CO)C[C@@H](C)[C@@H](CN(C)C(=O)NC1CCCCC1)OCCCC[C@H](C)O2,nt,nt,nt,6,nt,nt,nt,
COc1ccc(C2=Nn3c(nnc3-c3ccccc3OC)SC2)cc1OC1CCOC1 (stereo not given),7,42,12,68*,46,71*,73*,Full FLuc ctr=95*
C[C@H]1CCCCO[C@@H](CN(C)C(=O)Nc2ccc3c(c2)OCO3)[C@@H](C)CN([C@@H](C)CO)C(=O)c2cc(NC(=O)Nc3ccccc3)ccc2O1,nt,nt,nt,-7,nt,nt,nt,
CCC(=O)N1c2ccc(S(=O)(=O)N3CCN(CC)CC3)cc2CC1C (stereo not given),0,6,-10,-2,-6,4,nt,
COc1ccc(NC(=O)Nc2cccc3c2O[C@H](CN(C)C(=O)Nc2ccc(OC)cc2)[C@H](C)CN([C@@H](C)CO)C3=O)cc1,nt,nt,nt,-12,nt,nt,nt,
CCCS(=O)(=O)c1cnc(C2COc3ccccc3O2)nc1N (stereo not given),12,49,63,60,?,82*,85*,Full FLuc ctr=48*
Cc1occc1C(=O)Nc1nnc(C(F)(F)F)s1,22,-22,3,nt,2,-11,nt,
CN(C)S(=O)(=O)c1cccc(NC(=S)N/N=C/c2cc(Br)ccc2O)c1,94*,-5,91*,?,77*,70*,78*,Full FLuc ctr=37*
Cc1ccc(OCCN2CCN(CC(O)Cn3c4ccccc4c4ccccc43)CC2)cc1 (stereo not given),-3,nt,nt,23,90*,85*,27,
COc1ccc(CNCCC(c2ccccc2)c2ccc(OC(C)C)cc2)cc1OC (stereo not given),42,31,61,21,10,75*,26,
SMILES,Beta apoptosis,Gli-Sufu block,Shn3 3UTR inh,PAX8 reporter,CSC inhib,Mdm2 MdmX PPI,Mdm2-MdmX conf,others
NC(=S)N/N=C/c1cccc(/C=N/NC(N)=S)c1,4,-4,15,6,-2,10,nt,
COc1ccc(C(=O)NCCNC(=O)c2ccccn2)cc1,0,31,6,-29,-2,-12,nt,
Cc1cc(C(=O)Nc2cccc3c2O[C@@H](CN(C)Cc2ccc(Cl)c(Cl)c2)[C@@H](C)CN([C@H](C)CO)C3=O)n(C)n1,nt,nt,nt,30,nt,nt,nt,
CCOC(=O)c1c(NC(=O)c2c(-c3ccccc3)noc2C)sc(C)c1-c1ccccc1,6,-7,81,nt,40,100*,93*,Full FLuc ctr=51*
O=C(C[C@@H]1C[C@@H]2c3cc(NC(=O)C4CCC4)ccc3O[C@@H]2[C@@H](CO)O1)NCc1cccnc1,nt,nt,nt,-6,nt,nt,nt,
Oc1ccc(Br)cc1-c1nc2cnccn2c1NC1CCCC1,-7,-2,32,4,16,79*,57*,Full FLuc ctr=20
COc1cc(NC(=O)COC(=O)c2[nH]c(C)c(C(C)=O)c2C)cc(OC)c1,-21,11,41,29,-1,51*,24,
